Results filed as inconclusive are left out. The source made the active and inactive calls. Unless noted, the call rests on the fitted dose curve; in most records, active means well fitted curve in the direction sought with a large enough effect in the repeat runs; inconclusive means weak or mixed curves; inactive means no such curve, though single readings can be large; an effect the other way counts as inactive or inconclusive.
How the values were obtained:
[1] = qHTS assay to identify aromatase inhibitors - cell viability counter screen (AID 743084);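 further: cells stimulated with testosterone during compound exposure; nearly all actives have a fitted effect of over 55% in size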; further: potency means the concentration at half of the fitted maximal effect
[2] = qHTS assay to identify small molecule that activate the aryl hydrocarbon receptor (AhR) signaling pathway - cell viability counter screen (AID 743086);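 further: HepG2 liver cells carrying the AhR DRE luciferase reporter; series mostly up to about 70 µM; nearly all actives have a fitted effect of over 45% in size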
Summary of the method: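 HepG2-AhR-luc (HG2L7.5c1) cells, 4000/well, treated 24 h at 37 C with compound; viability measured as CellTiter-Fluor fluorescence after 30 min in the same wells as the luciferase read.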

[3] = target: Peroxisome proliferator-activated receptor gamma (Homo sapiens) (UniProt P37231); assay: qHTS assay to identify small molecule agonists of the peroxisome proliferator-activated receptor gamma (PPARg) signaling pathway (AID 743094; active means well fitted activation curve with a large enough effect in the signal ratio in the repeat runs, not every such curve was filed as active; the % refers to the signal ratio)
Chain of Peroxisome proliferator-activated receptor gamma (Homo sapiens) (P37231 whole entry, looked up): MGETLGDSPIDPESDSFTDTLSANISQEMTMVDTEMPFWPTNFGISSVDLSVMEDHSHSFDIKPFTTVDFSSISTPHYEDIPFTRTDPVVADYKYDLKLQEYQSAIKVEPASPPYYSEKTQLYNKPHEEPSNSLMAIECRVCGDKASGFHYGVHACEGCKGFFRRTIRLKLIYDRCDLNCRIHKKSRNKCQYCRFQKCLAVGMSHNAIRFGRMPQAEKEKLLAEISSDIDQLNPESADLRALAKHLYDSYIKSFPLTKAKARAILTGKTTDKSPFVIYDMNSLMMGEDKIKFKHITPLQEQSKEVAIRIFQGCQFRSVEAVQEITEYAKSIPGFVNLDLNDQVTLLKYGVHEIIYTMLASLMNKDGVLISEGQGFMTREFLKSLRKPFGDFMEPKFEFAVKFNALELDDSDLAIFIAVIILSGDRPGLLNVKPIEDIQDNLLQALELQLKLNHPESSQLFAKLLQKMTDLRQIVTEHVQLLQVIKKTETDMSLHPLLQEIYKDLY
Summary of the method: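 Cells from the PPARg UAS-bla HEK293H line are plated and incubated 5 h at 37C. Compounds in DMSO are pinned in and left 17 h at 37C. LiveBLAzer B/G substrate is then added for 1 h at room temperature before fluorescence is measured.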

[4] = qHTS assay to identify small molecule antagonists of the peroxisome proliferator-activated receptor gamma (PPARg) signaling pathway - cell viability counter screen (AID 743194); further: nearly all actives have a fitted effect of over 55% in size
Summary of the method: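 Cytotoxicity counter screen in PPARg-bla HEK293H cells, same wells as reporter assay. Compounds plus 50 nM rosiglitazone (final) for 17 h at 37 C, then viability read by CellTiter-Glo luminescence.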

[5] = qHTS assay for small molecule activators of the heat shock response signaling pathway - cell viability counter screen (AID 743209); further: nearly all actives have a fitted effect of over 50% in size
Summary of the method: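 Cytotoxicity counter screen run in parallel with the HSE beta-lactamase reporter, using the same wells. HeLa HSE-bla cells received compound for 5 h at 37 C; ATP-based CellTiter-Glo luminescence was measured after 30 min at room temperature.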

[6] = qHTS assay for small molecule activators of the heat shock response signaling pathway (AID 743210; active means well fitted activation curve with a large enough effect in the signal ratio in the repeat runs, with a control signal flat, not every such curve was filed as active; the % refers to the signal ratio;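 further: HeLa cells with beta-lactamase reporter driven by heat shock elements; series mostly up to about 63 µM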)
Summary of the method: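 Beta-lactamase reporter read-out: FRET substrate fluorescence after 2.5 h at RT, following 5 h compound treatment at 37 C of HeLa cells carrying HSE-driven bla reporter; quantitative HTS format.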

[7] = qHTS assay to identify small molecule agonists of the peroxisome proliferator-activated receptor delta (PPARd) signaling pathway - cell viability counter screen (AID 743211); further: nearly all actives have a fitted effect of over 55% in size; further: potency means the concentration at half of the fitted maximal effect
Summary of the method: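 qHTS cell viability: PPARd-bla HEK293H; 17 h cpd, 37C; CellTiter-Glo, luminescence at 30 min RT.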

[8] = target: Peroxisome proliferator-activated receptor delta (Homo sapiens) (UniProt Q03181); assay: qHTS assay to identify small molecule agonists of the peroxisome proliferator-activated receptor delta (PPARd) signaling pathway (AID 743212; calls by dose curve)
Chain of Peroxisome proliferator-activated receptor delta (Homo sapiens) (Q03181 whole entry, looked up): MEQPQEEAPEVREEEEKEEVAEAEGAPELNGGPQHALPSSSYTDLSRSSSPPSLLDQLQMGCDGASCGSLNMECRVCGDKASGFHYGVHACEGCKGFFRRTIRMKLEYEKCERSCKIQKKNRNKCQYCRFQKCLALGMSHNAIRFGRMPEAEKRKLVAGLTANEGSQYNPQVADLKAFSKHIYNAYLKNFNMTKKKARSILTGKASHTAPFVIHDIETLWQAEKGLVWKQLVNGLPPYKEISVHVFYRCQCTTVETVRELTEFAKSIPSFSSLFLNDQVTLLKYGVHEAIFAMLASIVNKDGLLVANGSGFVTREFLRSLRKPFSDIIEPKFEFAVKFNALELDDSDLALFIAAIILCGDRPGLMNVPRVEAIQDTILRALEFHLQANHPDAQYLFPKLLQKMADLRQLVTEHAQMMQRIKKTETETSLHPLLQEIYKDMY
Summary of the method: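 Read-out: beta-lactamase FRET fluorescence after 2 h room-temperature incubation with LiveBLAzer B/G substrate. Cells were HEK293H carrying a UAS-bla reporter for PPARd, treated at 37 C with DMSO-dissolved compounds.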

[9] = qHTS assay to identify small molecule antagonists of the peroxisome proliferator-activated receptor delta (PPARd) signaling pathway - cell viability counter screen (AID 743213); further: nearly all actives have a fitted effect of over 50% in size; further: potency means the concentration at half of the fitted maximal effect
Summary of the method: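 HEK293H PPARd UAS-bla cells, 5 h pre-incubation, compound + L165041 300 nM final, 17 h 37 C; B/G FRET substrate 2 h RT; then CellTiter-Glo 30 min RT, luminescence.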

[10] = target: Peroxisome proliferator-activated receptor delta (Homo sapiens) (UniProt Q03181); assay: qHTS assay to identify small molecule antagonists of the peroxisome proliferator-activated receptor delta (PPARd) signaling pathway (AID 743215; active means well fitted inhibition curve with a large enough effect in the signal ratio in the repeat runs, not every such curve was filed as active; the % refers to the signal ratio;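 further: cells stimulated with agonist L165041 at 300 nM final during compound exposure; series mostly up to about 62 µM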)
Summary of the method: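 Cells: HEK293H with a UAS-driven beta-lactamase reporter responsive to PPARd. Compounds were co-added with L165041 (300 nM, final) and incubated 17 h at 37 C before a 2 h room-temperature FRET substrate step and fluorescence reading.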

[11] = target: Bile acid receptor (Homo sapiens) (UniProt Q96RI1); assay: qHTS assay to identify small molecule antagonists of the farnesoid-X-receptor (FXR) signaling pathway (AID 743217; active means well fitted inhibition curve with a large enough effect in the signal ratio in the repeat runs, not every such curve was filed as active; the % refers to the signal ratio)
Chain of Bile acid receptor (Homo sapiens) (Q96RI1 whole entry, looked up): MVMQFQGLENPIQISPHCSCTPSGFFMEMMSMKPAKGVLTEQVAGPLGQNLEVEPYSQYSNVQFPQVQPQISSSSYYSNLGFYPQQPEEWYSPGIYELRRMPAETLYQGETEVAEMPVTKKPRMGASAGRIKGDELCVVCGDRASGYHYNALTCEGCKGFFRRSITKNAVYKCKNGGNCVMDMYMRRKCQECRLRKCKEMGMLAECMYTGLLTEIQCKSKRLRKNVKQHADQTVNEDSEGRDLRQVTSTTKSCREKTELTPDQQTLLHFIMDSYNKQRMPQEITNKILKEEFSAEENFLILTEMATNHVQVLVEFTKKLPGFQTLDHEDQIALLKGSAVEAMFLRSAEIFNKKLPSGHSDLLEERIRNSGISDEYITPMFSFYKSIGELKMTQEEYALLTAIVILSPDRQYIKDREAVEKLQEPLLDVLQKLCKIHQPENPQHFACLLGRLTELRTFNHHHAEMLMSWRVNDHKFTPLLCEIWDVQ
Summary of the method: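 Cells carrying a UAS-driven beta-lactamase reporter (GeneBLAzer FXR-UAS-bla HEK 293T) were plated and rested 5 h at 37 °C. Compounds in DMSO were added alongside chenodeoxycholic acid agonist at 50 uM final and left 16 h at 37 °C before FRET substrate readout.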

[12] = target: Bile acid receptor (Homo sapiens) (UniProt Q96RI1); assay: qHTS assay to identify small molecule agonists of the farnesoid-X-receptor (FXR) signaling pathway (AID 743220; active means well fitted activation curve with a large enough effect in the signal ratio in the repeat runs, not every such curve was filed as active; the % refers to the signal ratio)
Summary of the method: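 FXR-UAS-bla HEK 293T cells carrying a UAS-driven beta-lactamase reporter were plated for 5 h at 37C/5% CO2, then exposed to DMSO-dissolved Tox21 10K compounds for 16 h at 37C. A LiveBLAzer B/G FRET substrate was loaded for 2 h at room temperature before fluorescence reading.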

[13] = target: Vitamin D3 receptor (Homo sapiens) (UniProt P11473); assay: qHTS assay to identify small molecule agonists of the vitamin D receptor (VDR) signaling pathway (AID 743222; calls by dose curve)
Chain of Vitamin D3 receptor (Homo sapiens) (P11473 whole entry, looked up): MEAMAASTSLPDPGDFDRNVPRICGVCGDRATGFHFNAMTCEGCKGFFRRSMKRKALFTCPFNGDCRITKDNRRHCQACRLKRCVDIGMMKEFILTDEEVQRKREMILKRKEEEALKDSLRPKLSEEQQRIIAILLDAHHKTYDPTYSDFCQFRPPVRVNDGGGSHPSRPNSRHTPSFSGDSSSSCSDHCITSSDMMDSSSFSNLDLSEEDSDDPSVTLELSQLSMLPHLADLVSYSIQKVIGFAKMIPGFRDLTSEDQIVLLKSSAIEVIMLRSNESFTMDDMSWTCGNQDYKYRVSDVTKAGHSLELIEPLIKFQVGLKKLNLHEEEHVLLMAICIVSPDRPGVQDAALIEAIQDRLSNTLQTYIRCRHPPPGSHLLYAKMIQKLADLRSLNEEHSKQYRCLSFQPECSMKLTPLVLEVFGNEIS
Summary of the method: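 Cells carrying a VDR-driven beta-lactamase reporter are seeded at 2,000 per well and rested 4 h. Compounds in DMSO are added for 16 h at 37C, and FRET substrate fluorescence is measured after 2 h at room temperature.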

[14] = target: Aryl hydrocarbon receptor (Homo sapiens) (UniProt P35869); assay: qHTS assay to identify small molecule that activate the aryl hydrocarbon receptor (AhR) signaling pathway (AID 743085); further: nearly all actives have a fitted effect of over 15% in size; further: potency means the concentration at half of the fitted maximal effect;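 on activation: HG2L7.5c1 human HepG2 liver cells with stably integrated DRE-driven firefly reporter; series mostly up to about 70 µM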
Chain of Aryl hydrocarbon receptor (Homo sapiens) (P35869 whole entry, looked up): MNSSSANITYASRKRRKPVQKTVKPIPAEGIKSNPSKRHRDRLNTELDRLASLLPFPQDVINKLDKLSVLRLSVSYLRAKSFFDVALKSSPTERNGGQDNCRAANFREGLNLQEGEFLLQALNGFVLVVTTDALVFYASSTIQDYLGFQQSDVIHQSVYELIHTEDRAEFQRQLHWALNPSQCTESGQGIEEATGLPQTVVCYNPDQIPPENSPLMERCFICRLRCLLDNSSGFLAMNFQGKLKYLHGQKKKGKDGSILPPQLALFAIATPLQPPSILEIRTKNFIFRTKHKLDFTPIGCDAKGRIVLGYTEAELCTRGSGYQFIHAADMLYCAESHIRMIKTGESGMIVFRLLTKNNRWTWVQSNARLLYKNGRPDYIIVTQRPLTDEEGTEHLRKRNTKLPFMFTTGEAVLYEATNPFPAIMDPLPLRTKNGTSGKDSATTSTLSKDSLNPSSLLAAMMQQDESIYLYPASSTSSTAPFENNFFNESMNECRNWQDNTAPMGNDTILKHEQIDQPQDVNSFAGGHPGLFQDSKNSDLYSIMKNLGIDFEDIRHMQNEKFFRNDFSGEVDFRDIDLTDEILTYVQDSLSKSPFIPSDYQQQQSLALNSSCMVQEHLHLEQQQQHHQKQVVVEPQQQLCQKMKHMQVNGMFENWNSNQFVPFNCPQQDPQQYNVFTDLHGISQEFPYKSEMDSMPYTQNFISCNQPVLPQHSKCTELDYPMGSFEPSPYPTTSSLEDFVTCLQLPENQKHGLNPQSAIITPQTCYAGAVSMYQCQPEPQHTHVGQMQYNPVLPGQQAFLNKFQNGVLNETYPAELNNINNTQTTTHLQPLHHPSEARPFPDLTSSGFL
Summary of the method: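 AhR agonist activity is inferred from enhanced light output of a DRE-controlled firefly luciferase reporter in HepG2 cells, measured with ONE-Glo following 24 h treatment at 37C.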

[15] = target: Peroxisome proliferator-activated receptor gamma (Homo sapiens) (UniProt P37231); assay: qHTS assay to identify small molecule antagonists of the peroxisome proliferator-activated receptor gamma (PPARg) signaling pathway (AID 743191; calls by dose curve; further: nearly all actives have a fitted effect of over 30% in size; further: potency means the concentration at half of the fitted maximal effect)
Summary of the method: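 GeneBLAzer PPARg UAS-bla HEK293H cells, 5 h post-plating, exposed to compounds 17 h at 37C. LiveBLAzer B/G FRET substrate added for 1 h at room temperature; beta-lactamase reporter read by fluorescence intensity.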

[16] = qHTS assay for small molecule agonists of the antioxidant response element (ARE) signaling pathway - cell viability counter screen (AID 743203; calls by dose curve; further: nearly all actives have a fitted effect of over 55% in size; further: potency means the concentration at half of the fitted maximal effect)
Summary of the method: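 Cytotoxicity was tested in parallel with the ARE reporter screen. ARE-bla HepG2 cells were exposed to compounds for 16 hrs, and viability was taken from CellTiter-Glo luminescence.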

[17] = qHTS assay to identify small molecule agonists of the farnesoid-X-receptor (FXR) signaling pathway - cell viability counter screen (AID 743218); further: nearly all actives have a fitted effect of over 45% in size; further: potency means the concentration at half of the fitted maximal effect
Summary of the method: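 Cells were seeded, left 5 h at 37 C and 5% CO2, then dosed with compound in DMSO for 16 h. After the beta-lactamase FRET read, CellTiter-Glo was added and luminescence measured 30 min later.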

[18] = target: Vitamin D3 receptor (Homo sapiens) (UniProt P11473); assay: qHTS assay to identify small molecule antagonists of the vitamin D receptor (VDR) signaling pathway (AID 743223; active means well fitted inhibition curve with a large enough effect in the signal ratio in the repeat runs, not every such curve was filed as active; the % refers to the signal ratio)
Summary of the method: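 Reporter line VDR-bla; stimulus 1alpha,25-(OH)2 vitamin D3, 3 nM final; compound co-addition, 16 h 37C/5% CO2; LiveBLAzer B/G substrate 2 h RT; fluorescence intensity.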

[19] = qHTS assay to identify small molecule antagonists of the farnesoid-X-receptor (FXR) signaling pathway - cell viability counter screen (AID 743221; active means well fitted cell-killing curve with a large enough effect in the repeat runs, not every such curve was filed as active; further: nearly all actives have a fitted effect of over 50% in size)
Summary of the method: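 After a 5 h settling period, FXR-bla HEK 293T cells receive compound and chenodeoxycholic acid (50 uM final) and incubate 16 h at 37 C; CellTiter-Glo luminescence, read after 30 min at room temperature, reports cell viability.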

[20] = qHTS assay for small molecule agonists of the antioxidant response element (ARE) signaling pathway (AID 743202; active means well fitted activation curve with a large enough effect in the signal ratio in the repeat runs, not every such curve was filed as active; the % refers to the signal ratio; further: potency means the concentration at half of the fitted maximal effect)
Summary of the method: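 HepG2 ARE-bla reporter line, 2,000 cells/well; 5 h preincubation 37 C/5% CO2; compound (DMSO) 16 h 37 C; B/G FRET substrate 2 h RT; fluorescence intensity.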

Measured: Potency

CC(C)Nc1ccc(NC(C)C)c2c1C(=O)c1ccccc1C2=O
not listed: [14] | [15] | [16] | [17] | [18] | [19] | [20]
inactive: all other assays above

CCCCCCCCCCCCCCOS(=O)(=O)O
inactive: [14] | [2] | [3] | [15] | [4] | [10] | [13] | [18]
active: [16] 61.1 µM | [7] 43.6 µM | [9] 43.6 µM | [17] 54.9 µM

COc1ccc(C(=O)Nc2nc3ccccc3c(NCc3ccccc3)c2C#N)cc1
active: [14] 7.7 µM | [15] 1.74 µM
inactive: [4] | [16] | [5] | [6] | [7] | [9] | [17] | [12]

Cc1ccc(N=Nc2c(O)c(C(=O)O)cc3ccccc23)c(S(=O)(=O)O)c1
active: [1] 6.65 µM
not listed: [2] | [11] | [12] | [13] | [14] | [18] | [20]
inactive: all other assays above

CCCOC(C(=O)OC1CCN(C)CC1)(c1ccccc1)c1ccccc1
inactive: [14] | [3] | [15] | [16] | [5] | [6] | [7] | [8] | [10] | [11] | [13]

Cc1nn(C)c(Oc2ccccc2)c1/C=N/OCc1ccc(C(=O)OC(C)(C)C)cc1
inactive: [14] | [2] | [3] | [5] | [6] | [10] | [17] | [12] | [19] | [13]

O=C1[C@H]2CCCC[C@H]2C(=O)N1CCCCN1CCN(c2nsc3ccccc23)CC1
active: [1] 29.8 µM | [20] 23.7 µM
not listed: [2] | [3] | [7] | [13] | [14] | [15] | [18]
inactive: all other assays above

O=C(CS)Nc1ccccc1
not listed: [2] | [4] | [6] | [7] | [14] | [15]
inactive: all other assays above

COc1ccc(C(=O)c2ccc(OC)cc2O)c(O)c1
inactive: [1] | [3] | [16] | [5] | [6] | [7] | [8] | [17] | [19] | [13]

O=C(O)C1(C(=O)Nc2ccc(Cl)cc2Cl)CC1
inactive: [1] | [2] | [16] | [5] | [6] | [12]

— PubChem BioAssay (Tox21)
